Source: PubChem BioAssay
The source made the active and inactive calls.

What was measured:
[1] = system: Human papillomavirus type 1a protein E7 (residues 44-93); assay: HPV1a E7 fragment binders on microarrays, primary screen, biochemical, small-molecule microarray, residues 44-93, 635 nm fluorescence (AID 1108); details: small-molecule microarray binding, fluorescence 635 nm; higher = more signal;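 also: E7 fragment applied at 1 µg/mL in TBST for 1 h at 4 C; score combines spot fluorescence with its signal to noise ratio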
[2] = modulators of HCV replicon luciferase signal, primary screen, HCV replication inhibitor project, Huh7 cells, luciferase reporter (AID 1109); details: 48 h, higher = more signal;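 also: huh7 hepatoma cells harbouring a luciferase neomycin HCV replicon reporter; luciferase luminescence as measure of HCV replicon replication; test concentration not given here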
[3] = target: Left-right determination factor 2 (Homo sapiens) (UniProt O00292); assay: LEFTY2 binders on small-molecule microarrays, primary screen, biochemical, small-molecule microarray, 635 nm fluorescence scan (AID 1110); details: LEFTY2 binding, higher = more signal
Left-right determination factor 2 (Homo sapiens), sequence (O00292 whole entry, looked up): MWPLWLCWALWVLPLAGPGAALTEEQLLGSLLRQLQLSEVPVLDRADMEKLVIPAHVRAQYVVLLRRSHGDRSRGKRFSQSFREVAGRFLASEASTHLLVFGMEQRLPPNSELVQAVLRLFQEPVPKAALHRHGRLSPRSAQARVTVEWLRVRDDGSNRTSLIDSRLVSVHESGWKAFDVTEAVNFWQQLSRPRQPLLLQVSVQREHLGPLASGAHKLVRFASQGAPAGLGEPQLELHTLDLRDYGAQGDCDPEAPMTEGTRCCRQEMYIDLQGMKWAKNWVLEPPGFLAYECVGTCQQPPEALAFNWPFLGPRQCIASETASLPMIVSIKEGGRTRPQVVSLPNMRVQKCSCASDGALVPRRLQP

[4] = target: Calmodulin-1 (Homo sapiens) (UniProt P0DP23); assay: CALM1 binders on microarrays, EGTA buffer, profiling panel, biochemical, small-molecule microarray, Cy5-labelled CALM1 (AID 1111); details: Cy5-CALM1 binding fluorescence, higher = more signal;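 also: labelled calmodulin applied in Tris saline Tween buffer holding calcium plus EGTA and DTT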
[5] = target: Calmodulin-1 (Homo sapiens) (UniProt P0DP23); assay: calcium-bound CALM1 binders on microarrays, profiling panel, artefact control for SMM control-protein annotation, biochemical, small-molecule microarray, Cy5-labelled CALM1, plus calcium (AID 1112); details: Cy5-CALM1 binding fluorescence, higher = more signal;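 also: score merges spot fluorescence with signal to noise from triplicate slides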
[6] = small-molecule microarray binders of probe aWnt5a, primary screen, biochemical, biotinylated probe, 635/667 nm fluorescence (AID 1113); details: higher = more signal;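 also: score merges 667 nm fluorescence intensity with signal-to-noise per printed feature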
[7] = small-molecule microarray binders of probe aShh, primary screen, biochemical, biotinylated probe, 635/667 nm fluorescence (AID 1114); details: higher = more signal;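 also: probe is biotin-labelled aShh protein from a stem cell growth factor screen; measures binding of labelled protein to compounds printed on the slide; score merges feature fluorescence at 667 nm with signal-to-noise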
[8] = small-molecule microarray binders of probe aNog, primary screen, biochemical, biotinylated probe, 635/667 nm fluorescence (AID 1115); details: higher = more signal;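 also: probe is biotinylated aNog protein used at 0.15 µg/mL for 1 h at 4 C; z-score combines 667 nm fluorescence of each spot with its signal to noise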
[9] = target: Torsin-1A-interacting protein 1 (Homo sapiens) (UniProt Q5JTV8); assay: LAP1 binders from COS7 cell lysate, primary screen, small-molecule microarray, 635/667 nm fluorescence (AID 1116); details: COS7-hLAP1 lysate binding, 635 nm fluorescence, higher = more signal
Torsin-1A-interacting protein 1 (Homo sapiens), sequence (Q5JTV8 whole entry, looked up): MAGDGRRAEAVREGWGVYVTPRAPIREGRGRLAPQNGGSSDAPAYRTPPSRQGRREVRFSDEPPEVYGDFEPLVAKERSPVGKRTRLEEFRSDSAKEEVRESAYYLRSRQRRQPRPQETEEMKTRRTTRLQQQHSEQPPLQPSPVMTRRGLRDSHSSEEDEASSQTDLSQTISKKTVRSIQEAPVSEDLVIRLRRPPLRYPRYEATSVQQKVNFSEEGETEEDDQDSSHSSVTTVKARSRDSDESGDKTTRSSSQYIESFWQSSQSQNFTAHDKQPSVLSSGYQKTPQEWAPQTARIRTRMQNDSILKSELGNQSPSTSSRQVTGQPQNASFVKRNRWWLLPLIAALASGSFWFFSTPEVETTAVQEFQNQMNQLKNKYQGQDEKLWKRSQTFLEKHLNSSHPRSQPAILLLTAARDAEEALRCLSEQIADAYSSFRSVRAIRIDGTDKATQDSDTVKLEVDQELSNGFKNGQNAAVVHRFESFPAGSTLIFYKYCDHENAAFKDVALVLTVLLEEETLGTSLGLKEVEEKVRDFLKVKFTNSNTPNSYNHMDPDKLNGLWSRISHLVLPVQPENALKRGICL

[10] = target: Alpha-bungarotoxin (Bungarus multicinctus) (UniProt P60615); assay: alpha-bungarotoxin binders on microarray, profiling panel, artefact control for SMM control protein annotation, biochemical, small-molecule microarray, Alexa647 label, 635/667 nm fluorescence (AID 1117); details: alpha-BTX-A647 binding fluorescence, higher = more signal
Alpha-bungarotoxin (Bungarus multicinctus), sequence (P60615 whole entry, looked up): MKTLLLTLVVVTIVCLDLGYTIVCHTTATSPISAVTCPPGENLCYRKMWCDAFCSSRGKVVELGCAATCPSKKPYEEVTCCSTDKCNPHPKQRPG

[11] = target: Albumin (Bos taurus) (UniProt P02769); assay: bovine serum albumin binders on microarray, profiling panel, artefact control for SMM control protein annotation, biochemical, small-molecule microarray, Alexa647 label, 635/667 nm fluorescence (AID 1118); details: BSA-A647 binding, fluorescence 635 nm, higher = more signal;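 also: score merges 667 nm emission intensity and signal-to-noise per printed compound spot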
Albumin (Bos taurus), sequence (P02769 whole entry, looked up): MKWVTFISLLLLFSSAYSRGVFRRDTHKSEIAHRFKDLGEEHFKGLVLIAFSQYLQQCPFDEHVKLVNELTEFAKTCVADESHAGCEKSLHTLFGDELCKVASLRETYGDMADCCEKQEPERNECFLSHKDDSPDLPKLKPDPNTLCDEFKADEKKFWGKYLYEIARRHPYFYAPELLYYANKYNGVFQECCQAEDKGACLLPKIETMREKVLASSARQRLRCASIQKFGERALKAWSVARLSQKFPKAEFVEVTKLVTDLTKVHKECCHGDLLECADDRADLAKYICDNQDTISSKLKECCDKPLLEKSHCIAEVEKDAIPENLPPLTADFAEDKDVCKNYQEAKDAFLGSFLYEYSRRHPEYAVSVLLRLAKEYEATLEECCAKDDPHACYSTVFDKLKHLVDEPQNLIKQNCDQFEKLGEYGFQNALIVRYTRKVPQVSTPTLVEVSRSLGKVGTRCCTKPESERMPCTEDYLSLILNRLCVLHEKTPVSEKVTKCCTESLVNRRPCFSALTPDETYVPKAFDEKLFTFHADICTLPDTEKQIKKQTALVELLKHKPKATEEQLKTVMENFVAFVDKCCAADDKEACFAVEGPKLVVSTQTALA

[12] = small-molecule microarray binders of probe aXIP, primary screen, biochemical, NeuroSMM set, 635/667 nm fluorescence (AID 1119); details: higher = more signal, called active from +8 up or from −8 down;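 also: probe is the protein aXip251-270 applied at 1 µg/mL to compound-printed slides; binding of probe to printed compounds measured as 667 nm fluorescence plus signal to noise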
[13] = small-molecule binders of probe aNOTCH3, primary screen, biochemical, small-molecule microarray, 635/667 nm fluorescence (AID 1120); details: higher = more signal;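 also: probe is a biotin-tagged antibody raised against NOTCH3 rather than NOTCH3 protein; score merges spot fluorescence near 667 nm with spot signal to noise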
[14] = small-molecule binders of probe aNOTCH2, primary screen, biochemical, small-molecule microarray, 635/667 nm fluorescence (AID 1121); details: higher = more signal;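 also: score merges feature fluorescence read at 667 nm with its signal to noise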
[15] = target: Carbonic anhydrase 2 (Homo sapiens) (UniProt P00918); assay: CAII small-molecule binders, profiling panel, biochemical, small-molecule microarray, Alexa647-labelled CAII (AID 1122); details: CAII-A647 binding fluorescence, higher = more signal
[16] = COS7 lysate on small-molecule microarray, probe aHis, 635 nm (AID 1123); details: COS7 cell lysate, fluorescence, higher = more signal;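 also: z-score combines 667nm fluorescence intensity with signal-to-noise per printed compound spot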
[17] = compound binding in COS7 lysate, probe aLAP1, primary screen, cell lysate, small-molecule microarray (AID 1124); details: probe aLAP1, fluorescence, higher = more signal;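 also: lysate comes from COS7 cells expressing LAP1 and is applied at 0.3 µg/mL; score merges spot fluorescence near 667 nm with signal-to-noise over triplicate slides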
[18] = system: Sam68 (KHDRBS1); assay: Sam68 small-molecule binders, primary screen, biochemical, small-molecule microarray, 635 nm fluorescence (AID 1125); details: small-molecule microarray binding, higher = more signal;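 also: score merges 667 nm channel intensity with signal to noise over triplicate slides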
[19] = system: Chordin-like protein 2 (CHRDL2); assay: CHRDL2 small-molecule binders, primary screen, biochemical, small-molecule microarray, 635 nm fluorescence (AID 1126); details: small-molecule microarray binding, fluorescence 635 nm; higher = more signal;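 also: printed compound slides probed with Chrdl2 protein at 4 µg/mL for 1 h at 4 C; score merges 667 nm emission intensity with signal to noise over three replicate slides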
[20] = target: Concanavalin-A (Canavalia ensiformis) (UniProt P02866); assay: ConA small-molecule binders, primary screen, artefact control for SMM control protein annotation, biochemical, small-molecule microarray, Alexa647 label, 635 nm (AID 1127); details: ConA-A647 binding fluorescence, higher = more signal;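 also: z combines 667 nm emission intensity with signal-to-noise across three replicate slides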
Concanavalin-A (Canavalia ensiformis), sequence (P02866 whole entry, looked up): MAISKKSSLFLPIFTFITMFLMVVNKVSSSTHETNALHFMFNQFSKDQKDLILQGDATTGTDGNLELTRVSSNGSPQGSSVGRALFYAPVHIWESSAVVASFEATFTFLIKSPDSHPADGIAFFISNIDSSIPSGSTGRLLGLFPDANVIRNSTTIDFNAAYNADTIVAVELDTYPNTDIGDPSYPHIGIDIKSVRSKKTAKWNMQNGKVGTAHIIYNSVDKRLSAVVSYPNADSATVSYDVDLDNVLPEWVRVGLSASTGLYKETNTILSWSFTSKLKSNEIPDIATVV

Row | Compound | composite z-score [1] | z-score [2] | composite z-score [3] | composite z-score [4] | composite z-score [5] | composite z-score [6] | composite z-score [7] | composite z-score [8] | composite z-score [9] | composite z-score [10] | composite z-score [11] | composite Z-score [12] | composite z-score [13] | composite z-score [14] | composite z-score [15] | composite z-score [16] | composite z-score [17] | composite z-score [18] | composite z-score [19] | composite z-score [20]
1 | O=C(NCCO)C1=C[C@H](Oc2ccccc2I)[C@@H](O)[C@H](NCc2ccc(F)cc2)C1 | -0.938 | -3.66 | 0.949 | -0.815 | -2.87 | -0.237 | -0.262 | -0.0542 | 5.01 | -0.89 | -1.89 | -0.48 (inactive) | -0.161 | -0.14 | -0.934 | -0.809 | 1 | -0.285 | -0.0242 | -1.83
2 | C[N+](C)(C)CCCC[C@@H]1NC(=O)[C@H]2C[C@@H](C(=O)NCCCCCNC(=O)CS)[C@@H](c3ccc(O)cc3)N2C1=O | 0.727 | 0.215 | 0.355 | 0.956 | 0.213 | 0.0101 | -0.0553 | -0.373 | 2.49 | -0.256 | 0.896 | 0.325 (inactive) | -0.154 | -0.158 | 0.678 | 1.45 | 0.361 | 0.616 | 0.268 | 0.997
3 | COCCOC(=O)N1C(=O)[C@@]2(c3cc(C#CC4(O)CCCCCC4)ccc31)[C@H](c1ccccc1OCCO)N1[C@H](c3ccccc3)[C@H](c3ccccc3)OC(=O)[C@H]1[C@@H]2C(=O)N1CCCCCCC1 | 1.06 | -2.28 | 0.502 | 1.67 | 1.46 | 0.355 | 0.661 | 2.71 | 3.51 | 1.49 | 0.187 | 0.961 (inactive) | 1.07 | 0.513 | 0.497 | 2.16 | 0.364 | 1.29 | 0.905 | 0.992
4 | CC(C)CNC(=O)[C@@H]1c2ccccc2C(=O)N(C2Cc3ccccc3C2)[C@H]1c1ccc(CO)cc1 | 1.11 | -0.235 | -0.325 | -0.588 | -0.616 | -0.101 | -0.185 | 0.325 | 0.691 | -0.205 | -0.191 | -0.577 (inactive) | -0.219 | -0.0984 | 0.687 | 0.284 | 1.45 | 0.547 | -0.0902 | 0.378
5 | CCCC[C@@H](O)C1=C(COC)Cn2c(=O)n(-c3ccccc3)c(=O)n2[C@H]1CO | -0.877 | 1.36 | -0.1 | -0.97 | -0.694 | -0.172 | -0.2 | 0.474 | 0.0334 | -0.115 | -0.0338 | 0.0894 (inactive) | -0.0967 | -0.166 | -0.469 | -0.162 | 0.0924 | -0.532 | -0.0073 | -0.698
6 | COc1cc(OC)c(C(O)C2C=CC3C(=O)N(c4ccccc4)C(=O)C3N2Nc2ccccc2F)cc1Br (stereo not given) | 1.31 | -1.17 | -0.137 | 1.96 | 0.764 | -0.0462 | 0.279 | 1.62 | 1.63 | 1.92 | 0.89 | 0.476 (inactive) | 0.378 | -0.0664 | 0.693 | 2.91 | 0.408 | 1.34 | -0.577 | 1.1
7 | CCCC=C(CCC)[C@@H](NC(=O)c1ccccc1)c1ccc(C(=O)OC)cc1 | 0.882 | -1.32 | 0.898 | -0.271 | -0.52 | 0.732 | 0.318 | 1.71 | -0.171 | 0.303 | -0.122 | -0.222 (inactive) | 1.21 | -0.166 | 0.526 | 1.77 | 0.0914 | 0.823 | 0.308 | 0.711
8 | CN(C)C(=O)[C@]1(Cc2ccccc2CN=[N+]=[N-])N=C(c2ccc(OCCCO)cc2)O[C@@H]1c1ccccc1N=[N+]=[N-] | 1.44 | -1.6 | -0.472 | 1.71 | 0.422 | -0.0161 | 0.0639 | 0.526 | 0.609 | 1.14 | 0.873 | -0.118 (inactive) | -0.155 | -0.153 | 0.58 | 2.68 | -0.339 | 1.3 | -0.534 | 1.07
9 | COC(=O)[C@@H]1N=C(c2ccc(OCCCO)cc2)O[C@@H]1c1ccccc1CN=[N+]=[N-] | 1.41 | -2.67 | -0.769 | 0.393 | -0.292 | 0.0224 | 0.131 | 1.29 | 0.609 | 0.893 | 0.273 | 0.443 (inactive) | 0.181 | -0.0162 | 0.552 | 1.18 | -0.0169 | 0.513 | -0.689 | 0.116
10 | CN(C)C(=O)[C@@]1(CCS(=O)(=O)c2ccccc2)N=C(c2ccc(OCCCO)cc2)O[C@H]1c1ccccc1N=[N+]=[N-] | 1.43 | -0.235 | 0.258 | -0.038 | -0.0024 | 0.0445 | 0.199 | -0.484 | 1.56 | 0.901 | 0.856 | -0.288 (inactive) | 0.488 | -0.112 | 0.669 | 2.13 | 0.521 | 1.29 | -0.0717 | 0.972
11 | C[C@H]1C2[C@H](Cc3ccccc3)NC(=O)[C@]23C(=O)NCC(=O)N2CCC[C@H]2C(=O)NC/C=C\C/C=C/C3[C@@H]2O[C@]12C (stereo not given in full) | -0.8 | 0.288 | 0.245 | -0.549 | -0.698 | -0.0417 | -0.2 | -0.28 | -0.177 | -0.246 | -0.674 | -0.403 (inactive) | 0.155 | -0.176 | 0.718 | -0.981 | -0.632 | -0.158 | 0.486 | -0.351
